This is a sample that favours compounds with a hit; in the whole collection about 4% have one here.
AF4-AF9 inh = inhibitors of AF4 peptide binding to AF9, primary screen, biochemical, AlphaScreen, biotin-AF4 peptide, FLAG-AF9, single point; Protein AF-9 (Homo sapiens), P42568; inhibition, % at 10 µM; actives 0.47% (n = 350,000); AID 651704, 2012;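 active = every replicate reaching a set inhibition limit, whatever the replicate mean, cut at about 25% in these data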
FGF22 binding = binders of human FGF22 protein, primary screen, FGF22 synaptogenesis inhibitor project, biophysical, thermal shift, single point. Fibroblast growth factor 22 (Homo sapiens), Q9HCT0. recombinant FGF22 thermal shift, SYPRO orange fluorescence; percent of sucrose octasulfate shift, DMSO zero. activity (Tm shift, normalised), % at 9.99 µM. actives 1.5% (n = 340,000);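 active = mean Tm shift, scaled 0 neutral to 100 positive control, at about 1.3% or above, every replicate too, limit read from the data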
ERAP1 HTS inh = human ERAP1 aminopeptidase inhibitors, primary screen, biochemical, single point, plate reader; Endoplasmic reticulum aminopeptidase 1 (Homo sapiens), Q9NZ08; recombinant ERAP1, Leu-AMC fluorescence, 60 min; inhibition, % at 10.7 µM; actives 0.15% (n = 340,000);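 active = mean replicate inhibition of at least 30%, or all replicates individually reaching that 30% level; inactive = mean below 30% and not every replicate reaching it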
Target sequence (Q9NZ08 whole entry, looked up): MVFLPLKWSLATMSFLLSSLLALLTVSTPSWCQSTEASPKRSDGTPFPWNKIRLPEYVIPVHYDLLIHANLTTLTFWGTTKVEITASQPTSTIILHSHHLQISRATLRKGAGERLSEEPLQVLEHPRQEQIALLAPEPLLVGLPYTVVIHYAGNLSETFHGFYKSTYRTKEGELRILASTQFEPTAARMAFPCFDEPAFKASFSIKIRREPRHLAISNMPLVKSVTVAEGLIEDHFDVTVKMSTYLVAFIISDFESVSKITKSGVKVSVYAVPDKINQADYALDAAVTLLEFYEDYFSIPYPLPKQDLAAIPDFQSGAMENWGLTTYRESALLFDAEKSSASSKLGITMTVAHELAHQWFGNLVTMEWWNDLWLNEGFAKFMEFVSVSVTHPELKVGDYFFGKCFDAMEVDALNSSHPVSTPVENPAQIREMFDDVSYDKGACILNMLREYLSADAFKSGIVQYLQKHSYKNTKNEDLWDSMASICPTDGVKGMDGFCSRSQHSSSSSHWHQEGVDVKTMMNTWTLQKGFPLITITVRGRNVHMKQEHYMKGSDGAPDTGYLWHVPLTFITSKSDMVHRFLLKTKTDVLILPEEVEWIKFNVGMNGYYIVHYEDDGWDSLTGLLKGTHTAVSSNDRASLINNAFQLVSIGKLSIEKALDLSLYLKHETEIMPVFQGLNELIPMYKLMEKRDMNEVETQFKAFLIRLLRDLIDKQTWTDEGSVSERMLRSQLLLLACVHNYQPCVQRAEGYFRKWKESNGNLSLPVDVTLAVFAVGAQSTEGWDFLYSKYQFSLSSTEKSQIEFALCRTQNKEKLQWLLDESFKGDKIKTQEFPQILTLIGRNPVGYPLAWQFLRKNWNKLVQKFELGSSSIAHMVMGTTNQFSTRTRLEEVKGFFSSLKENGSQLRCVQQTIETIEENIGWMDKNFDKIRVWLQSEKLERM
RAD52 inh = RAD52 DNA annealing inhibitors, primary screen, biochemical, FRET, single point, set 2. DNA repair protein RAD52 homolog (Homo sapiens), P43351. recombinant RAD52 DNA annealing, FRET fluorescence. inhibition, % at 18.7 µM. actives 0.46% (n = 360,000). AID 651710, 2012;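 active = every replicate showing at least 50% inhibition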
DENV2 CPE = inhibitors of DENV2 cytopathic effect, primary screen, cell-based, plate reader, single concentration; CPE inhibition, % at 9.99 µM; DENV2-infected cells, cytopathic effect rescue; actives 1.7% (n = 350,000); AID 651640, 2012; in the data active = CPE inhibition above about 20%, passing the limit was not always enough; tested in BHK-21 cells
RAD52 DNA ctr = DNA-binding compounds via dye displacement, dose response, artefact control for RAD52 inhibitor project, biochemical, fluorescence polarization, cherry-pick; actives 8% (n = 1,000); AID 652128, 2013; Salmon sperm DNA/acridine orange FP displacement; shares compounds with RAD52 inh; AC50, µM;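 active = fitted half-maximal concentration for signal loss at or below twice the highest dose tested, in every separate run, actives reach about 64 µM in these data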
Of the large screens only hits and unclear results are named; the others gave an inactive call (follow-up assays come after a bar, where shown).

CC(=O)C1CCC2C3CC=C4CC(SC(=N)N)CCC4(C)C3CCC12C (stereo not drawn)	RAD52 inh 51 | RAD52 DNA ctr inactive
Cc1sc2nc(CN3CCCCC3)nc(Nc3ccc4c(c3)OCCO4)c2c1C	RAD52 inh 72 (no result: DENV2 CPE) | RAD52 DNA ctr inactive
O=C1c2cccc(NCCCNCCO)c2C(=O)c2cccc(NCCCNCCO)c21	AF4-AF9 inh 32, RAD52 inh 91 | RAD52 DNA ctr 1.5µM
Cc1noc(C)c1NC(=O)Nc1ccc2c(c1)C(=O)N([C@@H](C)CO)C[C@@H](C)[C@H](CN(C)Cc1ccc(-c3ccccc3)cc1)O2	none
C[C@@H]1CN([C@@H](C)CO)C(=O)c2cc(NC(=O)CCC(F)(F)F)ccc2O[C@@H](C)CCCCO[C@@H]1CN(C)C(=O)Nc1ccc(C(F)(F)F)cc1	none
CN1CCN(c2nc(-c3cccc([N+](=O)[O-])c3)nc3ccccc23)CC1	none | RAD52 DNA ctr inactive
O=C(Nc1ccccc1)c1ccc(S(=O)(=O)N2CCCCC2)cc1	none (no result: ERAP1 HTS inh)
COc1ccc(C(CC(=O)N2CCCC(C)C2)c2c(O)cc(OC)cc2OC)cc1 (stereo not drawn)	none
C[C@H](CO)N1C[C@H](C)[C@H](CN(C)S(C)(=O)=O)Oc2ncc(/C=C/c3ccccc3)cc2C1=O	none
O=C(COc1ccc2c(c1)OCO2)Nc1ccccc1F	none
COc1ccc(Sc2nc(-c3ccccc3)ncc2C(=O)O)cc1	none
COc1ccc(Nc2c3c(nc4ccc(C)cc24)CCC3)cc1	none
COc1ccc(C(=O)N2CCC[C@H]2C(=O)N2CCC[C@@H]2C(=O)NCc2ccccc2)cc1F	none (no result: AF4-AF9 inh)
CCOC(=O)c1cnc2ccc(OCC)cc2c1NCCCN1CCOCC1	RAD52 inh 70 | RAD52 DNA ctr inactive
CCOC(=O)c1c(-c2ccccc2)oc2ccc(OCC(O)CNCCN(C)C)cc12 (stereo not drawn)	AF4-AF9 inh 33.8, RAD52 inh 83.0 | RAD52 DNA ctr inactive
Nc1ccc(N2CCN(CCCCN3C(=O)C4CCCN4C3=O)CC2)cc1 (stereo not drawn)	AF4-AF9 inh 49, RAD52 inh 101 | RAD52 DNA ctr inactive
COc1ccc(C2c3ccc4ccccc4c3Oc3ncn(CCN(C)C)c(=N)c32)cc1 (stereo not drawn)	RAD52 inh 57.2 | RAD52 DNA ctr inactive
COc1ccc2c3c(n(C)c2c1)[C@H](CO)N(C(=O)CN1CCOCC1)CC31CCN(C(C)=O)CC1	none
CCN(CC)CCN(C(=O)c1ccc(N2C(=O)CCC2=O)cc1)c1nc2cc3c(cc2s1)OCCO3	RAD52 inh 80 (no result: ERAP1 HTS inh) | RAD52 DNA ctr inactive
CN(C)CCCN(C(=O)c1ccco1)c1nc2cc3c(cc2s1)OCO3	RAD52 inh 54, DENV2 CPE inconclusive | RAD52 DNA ctr inactive
CN(C)CCCN(C(=O)c1ccco1)c1nc(-c2ccc(Cl)cc2)cs1	AF4-AF9 inh 26, RAD52 inh 52 | RAD52 DNA ctr inactive
C[C@@H]1CN([C@@H](C)CO)C(=O)c2cc(NC(=O)c3ccccc3)ccc2O[C@@H](C)CCCCO[C@H]1CN(C)C(=O)c1ccccc1	none
CCN1CCCC1CNC(=O)c1cc(N)ccc1OC (stereo not drawn)	RAD52 inh 90 | RAD52 DNA ctr inactive
CC(C)C[C@@H]1CN=C(N)N1C[C@@H]1CCCN1C[C@@H](C(C)C)N1C[C@@H](Cc2ccccc2)N(CCc2ccc(Cl)c(Cl)c2)C1=N	RAD52 inh 50.8 | RAD52 DNA ctr inactive
CN(C)c1nc(N)c(C(=O)N=C(N)N)nc1Cl	RAD52 inh 88.2 | RAD52 DNA ctr inactive
COCCN1CCn2c(nc3cc(Nc4nnc(C)c5ccccc45)ccc32)C1	RAD52 inh 72.3 | RAD52 DNA ctr inactive
COc1ccc2cc(CNCCOCCOCCNCc3ccc4cc(OC)ccc4c3)ccc2c1	RAD52 inh 64 | RAD52 DNA ctr inactive
OCCNc1c2ccccc2nc2ccccc12	RAD52 inh 79 | RAD52 DNA ctr 60µM
O=C(c1cccnc1)N1CC2(C1)[C@H](c1ccccc1)[C@@H](CO)N2C(=O)c1cccnc1	none
C[C@@H]1CN([C@H](C)CO)C(=O)Cc2cc(NC(=O)C3CC3)ccc2O[C@@H]1CN(C)Cc1ccc(-c2ccccc2)cc1	none
COc1ccc2[nH]c3c(C)c4ccncc4c(C)c3c2c1	RAD52 inh 99.6 | RAD52 DNA ctr inactive
Cc1ccc2nc3c(c(Nc4ccc(O)cc4)c2c1)CCC3	none | RAD52 DNA ctr inactive
Cc1cccc(-c2ccc([C@@H]3[C@H](CO)N4C(=O)CN(C(=O)c5ccccc5)C[C@@H]34)cc2)c1	none (no result: FGF22 binding)
Cc1ccc(-c2nc(C(=O)NCCCN(C)C)cc3c2[nH]c2ccccc23)cc1	RAD52 inh 93 | RAD52 DNA ctr inconclusive
CCC(=O)N(C)C[C@H]1Oc2cc(C#CC(C)(C)O)ccc2S(=O)(=O)N([C@@H](C)CO)C[C@@H]1C	none
Cc1ccc(C(=O)N/C(=C\c2ccc(-c3ccc(Cl)cc3)o2)C(=O)NCCCN(C)C)cc1	RAD52 inh 52.4 | RAD52 DNA ctr inactive
COc1ccc(CN(C)C[C@H]2OCCCC[C@@H](C)Oc3ccc(NC(=O)c4ccncc4)cc3C(=O)N([C@@H](C)CO)C[C@@H]2C)cc1	none
CCOC(=O)C1CCCN(c2c(N3CCN(C)CC3)c(=O)c2=O)C1 (stereo not drawn)	none
CCOC(=O)N(C)C[C@@H]1OCc2ccccc2-c2ccccc2C(=O)N([C@@H](C)CO)C[C@H]1C	none
CSc1ccc2c(c1)C(N1CCN(C)CC1)Cc1ccccc1S2 (stereo not drawn)	RAD52 inh 52.0 | RAD52 DNA ctr inactive
CCCCC[C@H]1CN(CCCC)C(=O)[C@@H]1CC(=O)NCc1ccc(OC)cc1	DENV2 CPE inconclusive
COCC(=O)N(C)C[C@H]1Oc2ncc(-c3ccc(C#N)cc3)cc2C(=O)N([C@@H](C)CO)C[C@H]1C	none
CCn1c(C)nc2cc(N)ccc21	RAD52 inh 93 (no result: ERAP1 HTS inh, DENV2 CPE) | RAD52 DNA ctr inactive
COc1ccc(C(=O)Nc2cccnc2Cl)cc1OC	none
NC(N)=N/N=C(\N=Nc1ccccc1)c1ccc(Cl)cc1	AF4-AF9 inh 34.7, RAD52 inh 74.1 | RAD52 DNA ctr inactive
CC(=O)N1CC2(C1)[C@H](c1ccc(-c3cccc(F)c3)cc1)[C@H](CO)N2CC1CCOCC1	none
CCCN(C)C[C@H]1OCCCC[C@H](C)Oc2ccc(NC(=O)CCC(F)(F)F)cc2C(=O)N([C@H](C)CO)C[C@H]1C	none
CCN1CCN(c2nc(Nc3ccc(NC(C)=O)cc3)nc(Nc3ccc(NC(C)=O)cc3)n2)CC1	RAD52 inh 73.2 | RAD52 DNA ctr inactive
C[C@@H]1ON(C)[C@H]2C[C@H]3c4cc(-c5cc6ccccc6o5)ccc4CCN3C[C@@H]12	RAD52 inh 68 (no result: AF4-AF9 inh) | RAD52 DNA ctr inactive
CN(C)CCN(C(=O)c1ccc2c(c1)CCCC2)c1nc2cc3c(cc2s1)OCCO3	AF4-AF9 inh 37, RAD52 inh 72, DENV2 CPE inconclusive | RAD52 DNA ctr inactive
C[C@H](CO)N1C[C@H](C)[C@H](CN(C)C)Oc2cc(C#Cc3cccnc3)ccc2S1(=O)=O	none

Source: PubChem BioAssay
